From article PMC7862700, “An all-to-all approach to the identification of sequence-specific readers for epigenetic DNA modifications on cytosine”

What was measured:
Experiment in all cases: DAPPL (digital affinity profiling via proximity ligation, sequencing); 10 mM Tris-HCl pH 7.5, 50 mM NaCl, 1 mM DTT, 4% glycerol, room temperature, 30 min; GST-TFs on glutathione beads, 16-mer random dsDNA library, 0.1% formaldehyde crosslink after washing; high values mean tight binding
FEV = target: T1, FEV (Homo sapiens, UniProt Q99581 1-238); details: protein: recombinant; tags: N-terminal GST; dsDNA, one strand shown
T1 sequence: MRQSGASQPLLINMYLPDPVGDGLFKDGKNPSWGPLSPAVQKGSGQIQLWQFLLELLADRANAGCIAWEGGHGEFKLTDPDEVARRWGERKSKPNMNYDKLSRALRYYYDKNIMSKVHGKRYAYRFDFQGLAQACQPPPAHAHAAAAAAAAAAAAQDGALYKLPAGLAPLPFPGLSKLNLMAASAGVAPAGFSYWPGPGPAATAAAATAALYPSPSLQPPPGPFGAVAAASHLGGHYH
In short: (§1)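 In yeast, human transcription factors were expressed with a GST fusion, then pulled down on glutathione beads and given DNA barcodes. Pooled with a tag-only sample, they were exposed to 200 nmole of a 16-mer random double-stranded DNA library (Tris/NaCl/DTT/glycerol buffer, room temperature, 30 min), washed, crosslinked with 0.1% formaldehyde, proximity-ligated using BsaI/T4 ligase for 1 h at 37 °C, PCR-amplified and read on an Illumina NextSeq500. Each hexamer's frequency of reads for a factor, divided by the matching frequency for the tag-only sample, gives the binding signal.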

ETV5 = ETV5 (Homo sapiens, UniProt P41161 1-510); details: protein: recombinant; tags: N-terminal GST; dsDNA, one strand shown
ETV5, sequence (P41161 whole entry): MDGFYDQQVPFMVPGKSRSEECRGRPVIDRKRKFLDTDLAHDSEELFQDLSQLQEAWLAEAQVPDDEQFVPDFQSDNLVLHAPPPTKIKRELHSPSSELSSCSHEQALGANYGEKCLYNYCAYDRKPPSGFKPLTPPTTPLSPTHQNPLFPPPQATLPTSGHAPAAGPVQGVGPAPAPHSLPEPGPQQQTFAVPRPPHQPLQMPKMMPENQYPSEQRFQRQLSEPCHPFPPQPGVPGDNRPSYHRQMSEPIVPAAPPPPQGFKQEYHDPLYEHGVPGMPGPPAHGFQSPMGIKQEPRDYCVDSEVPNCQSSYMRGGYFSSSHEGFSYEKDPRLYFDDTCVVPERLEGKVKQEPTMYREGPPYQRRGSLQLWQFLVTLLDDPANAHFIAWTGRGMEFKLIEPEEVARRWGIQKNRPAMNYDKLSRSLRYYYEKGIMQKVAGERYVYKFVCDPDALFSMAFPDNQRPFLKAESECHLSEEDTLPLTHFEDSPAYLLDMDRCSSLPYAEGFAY
In short: as §1

HSF1 = HSF1 (Homo sapiens, UniProt Q00613 1-529); details: protein: recombinant; tags: N-terminal GST; chain copies: 3; dsDNA, one strand shown
HSF1, sequence (Q00613 whole entry): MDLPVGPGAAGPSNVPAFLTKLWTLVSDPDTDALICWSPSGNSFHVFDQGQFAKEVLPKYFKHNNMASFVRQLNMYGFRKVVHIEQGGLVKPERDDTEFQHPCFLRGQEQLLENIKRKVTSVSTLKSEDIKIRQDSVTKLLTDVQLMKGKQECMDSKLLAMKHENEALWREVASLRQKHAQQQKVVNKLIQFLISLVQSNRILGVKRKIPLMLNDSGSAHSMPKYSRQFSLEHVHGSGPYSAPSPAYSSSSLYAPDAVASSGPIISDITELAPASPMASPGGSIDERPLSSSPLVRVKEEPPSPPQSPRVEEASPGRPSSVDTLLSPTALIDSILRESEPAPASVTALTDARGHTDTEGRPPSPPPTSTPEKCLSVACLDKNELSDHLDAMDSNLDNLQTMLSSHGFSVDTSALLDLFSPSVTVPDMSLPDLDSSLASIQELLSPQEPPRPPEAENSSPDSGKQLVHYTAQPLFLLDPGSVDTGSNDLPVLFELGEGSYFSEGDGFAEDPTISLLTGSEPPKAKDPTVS
In short: as §1

SPIC = target: T2, SPIC (Homo sapiens, UniProt Q8N5J4 1-248); details: protein: recombinant; tags: N-terminal GST; dsDNA, one strand shown
T2 sequence: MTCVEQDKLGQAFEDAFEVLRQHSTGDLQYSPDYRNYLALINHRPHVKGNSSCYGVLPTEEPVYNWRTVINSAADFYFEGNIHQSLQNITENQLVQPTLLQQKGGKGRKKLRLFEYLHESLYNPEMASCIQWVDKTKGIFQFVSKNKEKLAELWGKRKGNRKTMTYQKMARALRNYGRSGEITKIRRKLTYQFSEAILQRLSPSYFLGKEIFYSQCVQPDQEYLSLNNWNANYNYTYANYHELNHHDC
In short: as §1

ELF4 = ELF4 (Homo sapiens, UniProt Q99607 1-663); details: protein: recombinant; tags: N-terminal GST; dsDNA, one strand shown
ELF4, sequence (Q99607 whole entry): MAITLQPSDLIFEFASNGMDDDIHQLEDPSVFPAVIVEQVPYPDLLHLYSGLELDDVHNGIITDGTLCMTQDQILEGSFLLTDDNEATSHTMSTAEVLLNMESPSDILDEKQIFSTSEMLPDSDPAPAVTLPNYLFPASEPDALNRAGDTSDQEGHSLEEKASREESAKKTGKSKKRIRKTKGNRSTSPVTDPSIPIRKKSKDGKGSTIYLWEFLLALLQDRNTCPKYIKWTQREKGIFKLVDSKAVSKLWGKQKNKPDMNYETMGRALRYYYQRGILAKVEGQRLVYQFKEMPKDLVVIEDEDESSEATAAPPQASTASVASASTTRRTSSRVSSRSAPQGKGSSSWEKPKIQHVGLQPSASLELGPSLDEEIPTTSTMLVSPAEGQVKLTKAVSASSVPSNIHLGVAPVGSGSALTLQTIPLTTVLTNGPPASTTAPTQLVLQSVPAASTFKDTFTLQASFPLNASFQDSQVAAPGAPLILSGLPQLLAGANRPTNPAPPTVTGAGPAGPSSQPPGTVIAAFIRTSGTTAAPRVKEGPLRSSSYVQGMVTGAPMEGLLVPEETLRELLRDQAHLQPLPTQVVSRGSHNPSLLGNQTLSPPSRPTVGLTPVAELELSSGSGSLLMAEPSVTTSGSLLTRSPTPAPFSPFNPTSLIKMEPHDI
In short: as §1

ELK4 = target: T3, ELK4 (Homo sapiens, UniProt P28324-2 1-405); details: protein: recombinant; tags: N-terminal GST; dsDNA, one strand shown
T3 sequence: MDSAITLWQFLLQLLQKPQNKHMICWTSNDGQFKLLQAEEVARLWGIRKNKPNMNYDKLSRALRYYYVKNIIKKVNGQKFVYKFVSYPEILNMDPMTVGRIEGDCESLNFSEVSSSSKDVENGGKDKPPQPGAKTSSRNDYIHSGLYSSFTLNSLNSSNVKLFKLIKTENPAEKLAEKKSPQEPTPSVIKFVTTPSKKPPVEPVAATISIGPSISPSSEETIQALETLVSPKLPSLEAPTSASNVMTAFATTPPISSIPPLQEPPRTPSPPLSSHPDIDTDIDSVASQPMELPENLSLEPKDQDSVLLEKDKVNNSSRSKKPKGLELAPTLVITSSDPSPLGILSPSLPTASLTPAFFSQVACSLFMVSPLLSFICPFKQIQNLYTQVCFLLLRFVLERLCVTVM
In short: as §1

ETV2 = target: T4, ETV2 (Homo sapiens, UniProt O00321 1-342); details: protein: recombinant; tags: N-terminal GST; dsDNA, one strand shown
T4 sequence: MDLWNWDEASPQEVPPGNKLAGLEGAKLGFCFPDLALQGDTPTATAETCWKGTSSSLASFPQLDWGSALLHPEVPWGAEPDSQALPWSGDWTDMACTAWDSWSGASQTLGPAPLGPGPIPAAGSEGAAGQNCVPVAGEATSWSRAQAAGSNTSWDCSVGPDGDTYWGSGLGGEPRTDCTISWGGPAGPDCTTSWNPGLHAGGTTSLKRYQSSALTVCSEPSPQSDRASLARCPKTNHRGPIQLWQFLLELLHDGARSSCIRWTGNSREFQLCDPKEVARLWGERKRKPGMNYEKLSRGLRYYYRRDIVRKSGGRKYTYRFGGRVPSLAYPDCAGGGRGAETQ
In short: as §1

ELF3 = target: T5, ELF3 (Homo sapiens, UniProt P78545 1-371); details: protein: recombinant; tags: N-terminal GST; dsDNA, one strand shown
T5 sequence: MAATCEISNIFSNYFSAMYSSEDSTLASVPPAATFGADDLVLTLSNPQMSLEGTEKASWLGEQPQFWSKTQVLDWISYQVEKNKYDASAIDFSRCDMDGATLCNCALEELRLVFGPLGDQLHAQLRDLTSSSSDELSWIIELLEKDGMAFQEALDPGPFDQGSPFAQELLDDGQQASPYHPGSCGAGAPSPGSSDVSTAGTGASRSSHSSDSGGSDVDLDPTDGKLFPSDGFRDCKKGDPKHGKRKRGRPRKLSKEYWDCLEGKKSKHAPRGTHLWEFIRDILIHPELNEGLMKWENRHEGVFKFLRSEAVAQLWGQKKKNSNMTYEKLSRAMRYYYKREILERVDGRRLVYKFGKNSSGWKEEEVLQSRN
In short: as §1

ETV1 = ETV1 (Homo sapiens, UniProt P50549 1-477); details: protein: recombinant; tags: N-terminal GST; dsDNA, one strand shown
ETV1, sequence (P50549 whole entry): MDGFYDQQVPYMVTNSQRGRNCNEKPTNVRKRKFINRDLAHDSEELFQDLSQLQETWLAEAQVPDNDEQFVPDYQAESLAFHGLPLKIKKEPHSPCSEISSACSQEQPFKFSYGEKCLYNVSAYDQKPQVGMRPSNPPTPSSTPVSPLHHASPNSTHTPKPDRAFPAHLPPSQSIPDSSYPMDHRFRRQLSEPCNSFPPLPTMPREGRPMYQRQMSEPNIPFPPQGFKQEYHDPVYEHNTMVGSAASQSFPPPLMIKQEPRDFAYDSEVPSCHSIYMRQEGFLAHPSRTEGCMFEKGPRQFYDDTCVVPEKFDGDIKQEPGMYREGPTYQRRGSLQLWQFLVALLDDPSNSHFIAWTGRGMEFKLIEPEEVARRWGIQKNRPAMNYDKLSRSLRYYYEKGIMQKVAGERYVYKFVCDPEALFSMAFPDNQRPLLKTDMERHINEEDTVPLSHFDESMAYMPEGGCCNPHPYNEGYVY
In short: as §1

ERF = target: T6, ERF (Homo sapiens, UniProt P50548 1-548); details: protein: recombinant; tags: N-terminal GST; dsDNA, one strand shown
T6 sequence: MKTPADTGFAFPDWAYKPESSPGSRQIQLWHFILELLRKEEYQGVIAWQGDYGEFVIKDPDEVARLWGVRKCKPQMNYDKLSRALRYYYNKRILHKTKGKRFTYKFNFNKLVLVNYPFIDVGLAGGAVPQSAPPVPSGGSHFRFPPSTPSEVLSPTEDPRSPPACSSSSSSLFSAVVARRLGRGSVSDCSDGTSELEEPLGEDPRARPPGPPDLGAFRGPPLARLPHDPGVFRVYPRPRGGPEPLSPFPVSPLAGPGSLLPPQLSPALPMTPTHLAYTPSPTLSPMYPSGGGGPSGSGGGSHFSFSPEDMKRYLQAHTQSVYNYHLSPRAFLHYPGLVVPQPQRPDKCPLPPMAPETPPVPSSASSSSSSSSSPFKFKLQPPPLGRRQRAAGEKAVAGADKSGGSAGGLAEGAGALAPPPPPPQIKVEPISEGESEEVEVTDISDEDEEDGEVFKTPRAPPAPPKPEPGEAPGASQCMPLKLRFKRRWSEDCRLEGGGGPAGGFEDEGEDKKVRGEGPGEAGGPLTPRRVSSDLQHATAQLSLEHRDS
In short: as §1

ETV3L = target: T7, ETV3L (Homo sapiens, UniProt Q6ZN32 1-361); details: protein: recombinant; tags: N-terminal GST; dsDNA, one strand shown
T7 sequence: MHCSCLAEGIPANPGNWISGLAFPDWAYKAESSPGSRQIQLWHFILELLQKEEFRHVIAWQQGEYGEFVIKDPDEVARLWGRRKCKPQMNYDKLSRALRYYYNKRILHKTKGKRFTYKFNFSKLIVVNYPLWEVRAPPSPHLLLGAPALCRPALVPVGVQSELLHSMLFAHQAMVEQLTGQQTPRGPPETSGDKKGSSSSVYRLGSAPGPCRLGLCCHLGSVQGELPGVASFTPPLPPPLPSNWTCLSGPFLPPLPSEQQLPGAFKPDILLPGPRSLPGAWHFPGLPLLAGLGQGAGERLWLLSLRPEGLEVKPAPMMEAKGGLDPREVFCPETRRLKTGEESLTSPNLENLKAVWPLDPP
In short: as §1

ETS2 = target: T8, ETS2 (Homo sapiens, UniProt P15036 1-469); details: protein: recombinant; tags: N-terminal GST; dsDNA, one strand shown
T8 sequence: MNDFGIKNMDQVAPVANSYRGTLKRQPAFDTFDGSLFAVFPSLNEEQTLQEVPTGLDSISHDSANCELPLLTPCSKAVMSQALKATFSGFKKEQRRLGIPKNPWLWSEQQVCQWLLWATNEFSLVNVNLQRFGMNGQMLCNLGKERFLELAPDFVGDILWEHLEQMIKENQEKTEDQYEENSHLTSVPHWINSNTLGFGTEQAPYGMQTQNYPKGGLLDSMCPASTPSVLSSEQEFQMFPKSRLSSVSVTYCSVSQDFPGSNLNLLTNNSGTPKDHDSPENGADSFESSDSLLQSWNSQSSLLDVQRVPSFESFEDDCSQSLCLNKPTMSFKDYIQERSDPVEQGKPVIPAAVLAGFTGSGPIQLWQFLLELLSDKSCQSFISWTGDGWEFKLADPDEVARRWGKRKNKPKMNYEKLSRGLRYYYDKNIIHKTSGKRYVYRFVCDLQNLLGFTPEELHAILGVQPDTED
In short: as §1

SPDEF = target: T9, SPDEF (Homo sapiens, UniProt O95238 1-335); details: protein: recombinant; tags: N-terminal GST; dsDNA, one strand shown
T9 sequence: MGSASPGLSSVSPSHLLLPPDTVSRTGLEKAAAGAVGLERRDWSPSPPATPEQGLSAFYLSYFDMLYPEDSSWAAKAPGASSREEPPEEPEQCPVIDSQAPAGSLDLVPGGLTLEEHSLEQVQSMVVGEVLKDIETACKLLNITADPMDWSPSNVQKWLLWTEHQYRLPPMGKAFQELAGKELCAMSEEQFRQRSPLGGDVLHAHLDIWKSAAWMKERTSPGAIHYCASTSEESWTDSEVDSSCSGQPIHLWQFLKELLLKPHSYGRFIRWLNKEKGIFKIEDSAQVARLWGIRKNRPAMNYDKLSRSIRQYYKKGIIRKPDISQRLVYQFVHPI
In short: as §1

ETV7 = target: T10, ETV7 (Homo sapiens, UniProt Q9Y603 1-341); details: protein: recombinant; tags: N-terminal GST; dsDNA, one strand shown
T10 sequence: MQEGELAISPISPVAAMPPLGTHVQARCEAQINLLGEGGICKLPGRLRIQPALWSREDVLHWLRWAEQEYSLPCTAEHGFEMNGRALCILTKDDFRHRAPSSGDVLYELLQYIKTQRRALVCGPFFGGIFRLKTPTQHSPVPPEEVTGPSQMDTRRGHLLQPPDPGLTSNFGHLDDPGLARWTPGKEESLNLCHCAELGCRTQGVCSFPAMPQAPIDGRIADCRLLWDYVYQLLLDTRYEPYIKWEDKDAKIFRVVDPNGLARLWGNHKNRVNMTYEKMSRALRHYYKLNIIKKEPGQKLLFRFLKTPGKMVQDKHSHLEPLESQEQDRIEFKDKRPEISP
In short: as §1

ELF5 = target: T11, ELF5 (Homo sapiens, UniProt Q9UKW6-2 1-255); details: protein: recombinant; tags: N-terminal GST; dsDNA, one strand shown
T11 sequence: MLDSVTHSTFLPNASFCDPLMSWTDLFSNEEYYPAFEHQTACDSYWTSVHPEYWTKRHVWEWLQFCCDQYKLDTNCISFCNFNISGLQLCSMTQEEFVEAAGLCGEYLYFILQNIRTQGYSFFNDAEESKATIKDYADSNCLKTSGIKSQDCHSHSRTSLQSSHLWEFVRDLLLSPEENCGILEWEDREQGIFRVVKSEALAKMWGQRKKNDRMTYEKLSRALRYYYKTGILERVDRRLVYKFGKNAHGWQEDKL
In short: as §1

ETV3 = target: T12, ETV3 (Homo sapiens, UniProt P41162-2 1-143); details: protein: recombinant; tags: N-terminal GST; dsDNA, one strand shown
T12 sequence: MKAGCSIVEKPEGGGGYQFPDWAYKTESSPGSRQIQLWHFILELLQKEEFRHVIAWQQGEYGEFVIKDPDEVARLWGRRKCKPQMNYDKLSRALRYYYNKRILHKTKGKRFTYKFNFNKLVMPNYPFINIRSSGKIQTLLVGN
In short: as §1

ETV6 = ETV6 (Homo sapiens, UniProt P41212 1-452); details: protein: recombinant; tags: N-terminal GST; dsDNA, one strand shown
ETV6, sequence (P41212 whole entry): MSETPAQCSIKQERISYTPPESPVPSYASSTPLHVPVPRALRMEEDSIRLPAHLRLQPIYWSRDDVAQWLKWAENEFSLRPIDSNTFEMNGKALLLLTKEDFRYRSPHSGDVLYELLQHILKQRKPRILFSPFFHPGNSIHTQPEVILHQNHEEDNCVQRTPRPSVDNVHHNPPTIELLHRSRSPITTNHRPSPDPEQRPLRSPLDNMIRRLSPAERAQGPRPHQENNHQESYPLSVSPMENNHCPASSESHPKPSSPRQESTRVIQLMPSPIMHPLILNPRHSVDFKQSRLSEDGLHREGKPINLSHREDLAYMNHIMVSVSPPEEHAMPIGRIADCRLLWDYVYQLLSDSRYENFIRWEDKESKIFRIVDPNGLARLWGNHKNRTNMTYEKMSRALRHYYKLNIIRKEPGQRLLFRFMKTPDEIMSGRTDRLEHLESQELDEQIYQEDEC
In short: as §1

Row | Sequence | binding signal (FEV) | binding signal (ETV5) | binding signal (HSF1) | binding signal (SPIC) | binding signal (ELF4) | binding signal (ELK4) | binding signal (ETV2) | binding signal (ELF3) | binding signal (ETV1) | binding signal (ERF) | binding signal (ETV3L) | binding signal (ETS2) | binding signal (SPDEF) | binding signal (ETV7) | binding signal (ELF5) | binding signal (ETV3) | binding signal (ETV6)
1 | ACGACG | 1.17 fold enrichment (6-mer frequency, TF over GST control) | 1.18 fold enrichment (6-mer frequency, TF over GST control) | 1.02 fold enrichment (6-mer frequency, TF over GST control) | 1.05 fold enrichment (6-mer frequency, TF over GST control) | 1.2 fold enrichment (6-mer frequency, TF over GST control) | 1.17 fold enrichment (6-mer frequency, TF over GST control) | 1.16 fold enrichment (6-mer frequency, TF over GST control) | 1.17 fold enrichment (6-mer frequency, TF over GST control) | 1.01 fold enrichment (6-mer frequency, TF over GST control) | 1.14 fold enrichment (6-mer frequency, TF over GST control) | 1.08 fold enrichment (6-mer frequency, TF over GST control) | 1.12 fold enrichment (6-mer frequency, TF over GST control) | 1.14 fold enrichment (6-mer frequency, TF over GST control) | 1.25 fold enrichment (6-mer frequency, TF over GST control) | 1.15 fold enrichment (6-mer frequency, TF over GST control) | 1.16 fold enrichment (6-mer frequency, TF over GST control) | 1.2 fold enrichment (6-mer frequency, TF over GST control)
2 | GACCTC | 1.41 fold enrichment (6-mer frequency, TF over GST control) | 1.42 fold enrichment (6-mer frequency, TF over GST control) | 1.17 fold enrichment (6-mer frequency, TF over GST control) | 1.18 fold enrichment (6-mer frequency, TF over GST control) | 1.4 fold enrichment (6-mer frequency, TF over GST control) | 1.38 fold enrichment (6-mer frequency, TF over GST control) | 1.51 fold enrichment (6-mer frequency, TF over GST control) | 1.45 fold enrichment (6-mer frequency, TF over GST control) | 1.38 fold enrichment (6-mer frequency, TF over GST control) | 1.52 fold enrichment (6-mer frequency, TF over GST control) | 1.51 fold enrichment (6-mer frequency, TF over GST control) | 1.38 fold enrichment (6-mer frequency, TF over GST control) | 1.29 fold enrichment (6-mer frequency, TF over GST control) | 1.33 fold enrichment (6-mer frequency, TF over GST control) | 1.32 fold enrichment (6-mer frequency, TF over GST control) | 1.28 fold enrichment (6-mer frequency, TF over GST control) | 1.42 fold enrichment (6-mer frequency, TF over GST control)
